For 10 compounds, Percent Effect results are on record in ChEMBL document CHEMBL3988442, “University of Dundee, Small-Polar-MMV Screening Library” (2021).

Parameters in all cases: scale not given: direction of the effect not stated beside the values
Test [1] deals with Protein translocase subunit SecA (Escherichia coli (strain K12)) (UniProt P10408). Briefly: Assay to Identify E. coli SecA ATPase Inhibitors. Format: functional. The settings on record: 30 µM.
Test [2] concerns the target T1, Ubiquitin-activating enzyme e1, putative (Leishmania donovani (strain BPK282A1)) (UniProt E9BSI1).
T1 sequence (whole entry): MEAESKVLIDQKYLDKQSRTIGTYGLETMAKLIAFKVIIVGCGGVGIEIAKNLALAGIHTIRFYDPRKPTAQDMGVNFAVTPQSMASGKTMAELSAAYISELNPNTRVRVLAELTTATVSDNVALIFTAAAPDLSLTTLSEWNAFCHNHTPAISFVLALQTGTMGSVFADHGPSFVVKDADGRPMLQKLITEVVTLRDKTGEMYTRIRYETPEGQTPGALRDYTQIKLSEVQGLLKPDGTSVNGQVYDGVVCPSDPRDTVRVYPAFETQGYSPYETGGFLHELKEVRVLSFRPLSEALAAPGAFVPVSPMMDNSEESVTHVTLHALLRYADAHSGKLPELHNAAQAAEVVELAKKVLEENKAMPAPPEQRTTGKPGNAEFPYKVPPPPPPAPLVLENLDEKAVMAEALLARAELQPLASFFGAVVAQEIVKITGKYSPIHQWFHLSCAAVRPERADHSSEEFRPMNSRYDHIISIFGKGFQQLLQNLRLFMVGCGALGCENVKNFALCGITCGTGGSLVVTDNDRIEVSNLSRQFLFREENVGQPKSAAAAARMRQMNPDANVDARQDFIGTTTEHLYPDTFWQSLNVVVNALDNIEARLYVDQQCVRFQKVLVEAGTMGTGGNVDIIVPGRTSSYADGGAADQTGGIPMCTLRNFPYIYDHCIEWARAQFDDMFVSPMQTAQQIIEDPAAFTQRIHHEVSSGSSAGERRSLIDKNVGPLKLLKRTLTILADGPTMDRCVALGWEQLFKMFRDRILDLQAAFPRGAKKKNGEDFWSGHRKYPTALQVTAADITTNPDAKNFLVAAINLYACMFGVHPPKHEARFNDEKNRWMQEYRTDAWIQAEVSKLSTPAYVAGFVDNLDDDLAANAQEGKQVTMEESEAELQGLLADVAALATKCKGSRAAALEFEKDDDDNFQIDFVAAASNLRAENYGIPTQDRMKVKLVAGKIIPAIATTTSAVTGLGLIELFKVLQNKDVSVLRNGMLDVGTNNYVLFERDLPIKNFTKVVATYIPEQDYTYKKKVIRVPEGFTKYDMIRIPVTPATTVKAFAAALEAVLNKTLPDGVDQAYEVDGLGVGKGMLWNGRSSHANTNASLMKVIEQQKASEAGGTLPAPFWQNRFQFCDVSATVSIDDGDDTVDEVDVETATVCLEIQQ
Briefly: Leishmania donovani Ubiquitin Activating Enzyme (LdE1). Format: functional. Conditions: 30 µM.

For test [3], the target named is AMP-activated protein kinase, AMPK (Homo sapiens) (UniProt P54646+O43741+P54619+Q9UGJ0+Q9Y478+Q13131+Q9UGI9). Nature of the test: AMP-dependent Kinase enzyme assay. An in vitro enzyme assay that detects ADP turnover that is directly proportional to AMPK activity. This uses naive AMPK that is activated during the assay with MK-8722. Format: functional. Conditions: 30 µM.

Test [4] has as its target Sialic acid-binding Ig-like lectin 9 (Homo sapiens) (UniProt Q9Y336). Briefly: Hs-Siglec9 ALPHAscreen SOP 20170721. Conditions: 10 µM.
A further test deals with Trypanosoma cruzi. Briefly: Trypanosoma cruzi phosphomannomutase and mannose-1-phosphate guanylyltransferase assay. Format: functional. The settings on record: 10 µM.
Test [5] deals with T2, Arginase-2, mitochondrial (Homo sapiens) (UniProt P78540).
T2 sequence (whole entry): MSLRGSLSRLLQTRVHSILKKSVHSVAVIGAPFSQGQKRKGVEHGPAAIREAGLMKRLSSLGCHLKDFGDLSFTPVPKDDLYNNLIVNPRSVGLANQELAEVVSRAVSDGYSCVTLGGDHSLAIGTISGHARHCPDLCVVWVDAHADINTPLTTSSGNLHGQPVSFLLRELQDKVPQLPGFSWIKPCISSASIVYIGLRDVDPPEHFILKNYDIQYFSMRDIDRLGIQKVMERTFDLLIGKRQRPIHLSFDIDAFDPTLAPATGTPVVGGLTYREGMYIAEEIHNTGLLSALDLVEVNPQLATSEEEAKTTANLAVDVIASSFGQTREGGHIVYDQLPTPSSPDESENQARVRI
Briefly: in vitro enzyme assay to detect the production of urea directly proportional to the activity of Arginase II. Note: in the data most compounds retested in dose-response had high values. Format: functional. Conditions: 33.3 µM.

For test [6], the target named is T3, Proteasome subunit beta (Trypanosoma cruzi) (UniProt O96673).
T3 sequence (whole entry): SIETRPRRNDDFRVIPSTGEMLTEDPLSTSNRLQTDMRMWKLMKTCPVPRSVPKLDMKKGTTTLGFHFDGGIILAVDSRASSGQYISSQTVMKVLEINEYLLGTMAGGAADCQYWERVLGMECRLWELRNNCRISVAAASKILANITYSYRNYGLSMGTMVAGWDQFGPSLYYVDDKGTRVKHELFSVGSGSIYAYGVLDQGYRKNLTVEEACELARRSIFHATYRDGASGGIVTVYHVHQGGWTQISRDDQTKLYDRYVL
Nature of the test: Trypanosoma cruzi proteasome chymotrypsin-like activity (TcProtChymo) assay. Note: in the data most compounds retested in dose-response had high values. The settings on record: 9.37 µM. The test is classed as functional.

The species entered for another test is Homo sapiens. Briefly: To identify inhibition of the IFN signalling (Jak-Stat) pathway via expression of an eGFP reporter gene under the control of an IFN-stimulated response element (ISRE) containing MxA promoter. The test is classed as functional. The settings on record: 30 µM. (Reporter assays use an easily measured gene product as a stand-in for the process of interest.)

For test [7], the target named is T4, Tyrosyl-tRNA synthetase, putative (Trypanosoma cruzi (strain CL Brener)) (UniProt Q4DSP6).
T4 sequence (whole entry): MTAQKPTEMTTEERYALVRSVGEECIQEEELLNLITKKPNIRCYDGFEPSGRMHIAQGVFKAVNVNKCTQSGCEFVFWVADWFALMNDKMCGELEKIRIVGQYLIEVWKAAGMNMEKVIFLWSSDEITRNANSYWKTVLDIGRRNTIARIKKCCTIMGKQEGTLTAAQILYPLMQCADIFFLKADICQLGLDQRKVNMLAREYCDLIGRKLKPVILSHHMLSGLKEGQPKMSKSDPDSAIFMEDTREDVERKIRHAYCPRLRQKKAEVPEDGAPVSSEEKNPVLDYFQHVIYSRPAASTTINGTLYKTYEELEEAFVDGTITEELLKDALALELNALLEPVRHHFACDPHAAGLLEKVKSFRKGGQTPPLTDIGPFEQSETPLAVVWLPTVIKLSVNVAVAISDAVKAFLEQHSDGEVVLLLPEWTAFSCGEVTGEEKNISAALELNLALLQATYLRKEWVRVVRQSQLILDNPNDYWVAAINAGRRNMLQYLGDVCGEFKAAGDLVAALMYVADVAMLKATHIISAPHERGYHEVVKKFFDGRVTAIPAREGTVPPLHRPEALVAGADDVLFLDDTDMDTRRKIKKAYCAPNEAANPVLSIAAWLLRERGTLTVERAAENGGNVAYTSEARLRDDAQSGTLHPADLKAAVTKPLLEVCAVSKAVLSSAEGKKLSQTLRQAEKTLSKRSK
Nature of the test: Trypanosoma cruzi tyrosyl tRNA synthetase (TcYRS) _High Tyrosine SOP. Note: in the data most compounds retested in dose-response had high values. The test is classed as functional. The settings on record: 30 µM.

Test [8] concerns the target T4, Tyrosyl-tRNA synthetase, putative (Trypanosoma cruzi (strain CL Brener)). Nature of the test: Trypanosoma cruzi tyrosyl tRNA synthetase (TcYRS) SOP. The test is classed as functional. Conditions: 30 µM.
Test [9] deals with Chromo domain-containing protein 1 (Saccharomyces cerevisiae (strain ATCC 204508 / S288c) (Baker's yeast)) (UniProt P32657). Nature of the test: ScCHD-1 Enzyme Inhibition Assay. Note: in the data most compounds retested in dose-response had high values. The test is classed as functional. The settings on record: 30 µM.

For some assays here: Entries with a potency or affinity are not part of this list.

Protein translocase subunit SecA (Escherichia coli (strain K12)), sequence (P10408 whole entry): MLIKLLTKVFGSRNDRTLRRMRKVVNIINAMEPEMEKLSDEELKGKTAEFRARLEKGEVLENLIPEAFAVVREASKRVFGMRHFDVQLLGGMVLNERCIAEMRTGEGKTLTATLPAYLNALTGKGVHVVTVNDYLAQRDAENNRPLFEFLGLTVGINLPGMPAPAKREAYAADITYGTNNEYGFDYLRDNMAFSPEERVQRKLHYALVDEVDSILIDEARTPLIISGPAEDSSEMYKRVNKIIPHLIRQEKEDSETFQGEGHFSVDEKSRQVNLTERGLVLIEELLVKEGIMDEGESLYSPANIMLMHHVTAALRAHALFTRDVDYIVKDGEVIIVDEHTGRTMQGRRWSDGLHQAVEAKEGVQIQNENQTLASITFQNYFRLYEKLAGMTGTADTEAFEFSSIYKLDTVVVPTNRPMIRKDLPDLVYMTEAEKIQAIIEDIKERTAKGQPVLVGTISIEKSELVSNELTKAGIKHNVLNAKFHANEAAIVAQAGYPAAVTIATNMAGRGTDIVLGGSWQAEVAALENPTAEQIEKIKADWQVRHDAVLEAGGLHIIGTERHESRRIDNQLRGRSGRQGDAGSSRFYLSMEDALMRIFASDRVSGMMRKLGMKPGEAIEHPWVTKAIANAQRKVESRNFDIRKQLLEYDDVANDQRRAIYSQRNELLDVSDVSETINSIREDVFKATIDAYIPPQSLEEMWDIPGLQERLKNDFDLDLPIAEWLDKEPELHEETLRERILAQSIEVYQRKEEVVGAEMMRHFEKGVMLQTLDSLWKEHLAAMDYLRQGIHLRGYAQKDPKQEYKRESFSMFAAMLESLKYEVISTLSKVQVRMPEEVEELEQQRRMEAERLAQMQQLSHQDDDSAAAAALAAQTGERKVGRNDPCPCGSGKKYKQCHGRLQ
Sialic acid-binding Ig-like lectin 9 (Homo sapiens), sequence (Q9Y336 whole entry): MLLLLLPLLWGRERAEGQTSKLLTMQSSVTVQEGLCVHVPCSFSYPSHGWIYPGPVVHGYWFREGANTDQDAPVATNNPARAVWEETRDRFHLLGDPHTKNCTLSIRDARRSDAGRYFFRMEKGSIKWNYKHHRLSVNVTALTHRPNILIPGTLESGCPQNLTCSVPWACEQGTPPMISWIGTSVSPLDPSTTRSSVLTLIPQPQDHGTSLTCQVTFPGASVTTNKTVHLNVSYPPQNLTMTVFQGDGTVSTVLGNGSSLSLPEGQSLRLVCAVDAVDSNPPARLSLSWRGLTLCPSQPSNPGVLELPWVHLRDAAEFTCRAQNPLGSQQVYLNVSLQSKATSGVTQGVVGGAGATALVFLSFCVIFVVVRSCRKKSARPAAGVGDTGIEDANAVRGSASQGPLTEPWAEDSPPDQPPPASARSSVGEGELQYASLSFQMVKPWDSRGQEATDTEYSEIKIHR
Chromo domain-containing protein 1 (Saccharomyces cerevisiae (strain ATCC 204508 / S288c) (Baker's yeast)), sequence (P32657 whole entry, the tested form may be a part): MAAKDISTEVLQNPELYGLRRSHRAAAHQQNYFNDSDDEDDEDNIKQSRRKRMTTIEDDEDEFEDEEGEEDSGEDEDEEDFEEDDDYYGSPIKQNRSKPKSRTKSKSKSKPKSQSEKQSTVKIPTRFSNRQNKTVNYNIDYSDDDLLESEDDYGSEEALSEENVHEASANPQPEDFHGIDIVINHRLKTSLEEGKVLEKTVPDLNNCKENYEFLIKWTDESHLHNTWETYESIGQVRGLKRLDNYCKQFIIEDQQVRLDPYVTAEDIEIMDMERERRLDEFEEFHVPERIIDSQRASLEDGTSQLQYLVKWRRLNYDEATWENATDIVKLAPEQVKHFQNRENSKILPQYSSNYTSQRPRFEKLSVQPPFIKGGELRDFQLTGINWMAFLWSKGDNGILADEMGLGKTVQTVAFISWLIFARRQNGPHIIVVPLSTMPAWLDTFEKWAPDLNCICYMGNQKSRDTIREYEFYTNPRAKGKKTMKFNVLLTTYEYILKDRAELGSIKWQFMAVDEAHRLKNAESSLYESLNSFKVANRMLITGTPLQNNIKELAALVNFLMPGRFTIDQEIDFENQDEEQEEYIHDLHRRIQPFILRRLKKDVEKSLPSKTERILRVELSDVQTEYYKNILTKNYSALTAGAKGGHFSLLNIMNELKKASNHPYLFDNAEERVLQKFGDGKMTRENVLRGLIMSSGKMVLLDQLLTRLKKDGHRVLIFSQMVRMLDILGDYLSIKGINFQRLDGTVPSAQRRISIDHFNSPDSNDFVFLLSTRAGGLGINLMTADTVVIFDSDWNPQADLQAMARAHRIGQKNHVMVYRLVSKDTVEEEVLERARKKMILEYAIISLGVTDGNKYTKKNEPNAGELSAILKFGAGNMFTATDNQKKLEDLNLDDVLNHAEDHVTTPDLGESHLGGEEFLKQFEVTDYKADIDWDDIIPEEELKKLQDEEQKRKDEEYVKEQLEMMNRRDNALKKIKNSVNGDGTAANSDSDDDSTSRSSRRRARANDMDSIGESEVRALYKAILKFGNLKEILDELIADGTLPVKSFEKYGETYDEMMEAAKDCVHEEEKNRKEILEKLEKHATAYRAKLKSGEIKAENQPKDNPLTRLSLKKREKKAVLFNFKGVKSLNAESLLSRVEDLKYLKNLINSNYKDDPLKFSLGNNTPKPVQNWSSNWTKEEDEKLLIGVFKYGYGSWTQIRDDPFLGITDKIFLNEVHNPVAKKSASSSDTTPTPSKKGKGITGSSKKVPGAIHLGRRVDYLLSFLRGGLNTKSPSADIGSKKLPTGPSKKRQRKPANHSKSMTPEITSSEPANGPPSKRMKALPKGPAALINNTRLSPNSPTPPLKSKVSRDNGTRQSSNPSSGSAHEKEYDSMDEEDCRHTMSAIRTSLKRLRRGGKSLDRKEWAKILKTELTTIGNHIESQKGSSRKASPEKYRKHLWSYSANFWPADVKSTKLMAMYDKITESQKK

With `O=C(NCCc1nnc2n1CCC2)NC1(c2cccc(F)c2)CC1`, the Percent Effect was -3.06% in [1]; 15.8% in test [2]; 4.44% in test [3]; -2.57% in test [4]; -3.6% in the test with Trypanosoma cruzi; -3.55% in [5]. In addition, the Percent Effect in test [6] is 14.1%; in the test filed under Homo sapiens, 11%; in test [7], 0%; in [8], 10.4%; in [9], -3.66%.

As for `CNc1nc(CNC(=O)Nc2cccc(F)c2C)cs1`, the Percent Effect is -0.623% in test [1]; -2.63% in test [2]; -1.93% in test [3]; 5.4% in [4]; -1.32% in the test on Trypanosoma cruzi; 1.15% in [5]. Also, the Percent Effect was 5.18% in test [6]; 8.24% in the test filed under Homo sapiens; 1.47% in test [7]; -2.44% in [8]; 5.82% in test [9].

Take `CCn1cnnc1CNC(=O)c1cc(Cl)ccc1O`: the Percent Effect in test [1] was -2.03%; in [2] it was 8.86%; in [3], 6.87%; in test [4], -0.716%; with Trypanosoma cruzi, -5.44%; in [5], -7.1%. Besides, the Percent Effect in test [6] is 17%; in the test listed under Homo sapiens, 11.3%; in test [7], 5.21%; in test [8], -15.2%; in test [9] it was -14%.

Turning to `Cc1ccc(-c2nnc(CN3CCc4cnc(C)nc4C3)o2)cc1`, the Percent Effect was -4.56% in [1]; 0% in test [2]; -17.5% in [3]; 15.5% in test [4]; 11.2% with Trypanosoma cruzi; -13.9% in test [5]. In addition, the Percent Effect in test [6] was 10.4%; in the test listed under Homo sapiens it was 15.6%; in [7], 18.8%; in test [8] it was 30.5%; in test [9], -10.7%.

With `CC(C)(NCC(=O)NCCC#N)c1ccc2c(c1)OCCO2`, the Percent Effect in test [1] is -3.57%; in test [2] it was 27%; in test [3], -8.79%; in test [4], 1.26%; in the test on Trypanosoma cruzi it was 3.49%; in test [5] it was -8.42%. Moreover, the Percent Effect in [6] is 17.3%; in the test filed under Homo sapiens, 3.81%; in [7], 4.43%; in test [8], 23.5%; in [9], -9.99%.

For `CCN(CC1CCOC1)C(=O)c1cccnc1N1CCOCC1` (stereo not given), the Percent Effect was -2.22% in test [1]; 5.26% in [2]; -1.45% in test [3]; 12.7% in test [4]; 6.07% with Trypanosoma cruzi; -1.8% in test [5]. The Percent Effect in [6] was -1.95%; in the test listed under Homo sapiens, -1.93%; in test [7], 4.43%; in [8] it was 6.17%; in test [9], 2.96%.

In the case of `c1ccc(-c2noc(CN3CCOC(Cn4cccn4)C3)n2)nc1` (stereo not given), the Percent Effect in test [1] was -0.328%; in test [2], 0%; in test [3], 4.78%; in test [4], 8.36%; in the test on Trypanosoma cruzi it was 0.188%; in [5], -1.53%. Also, the Percent Effect in [6] is 3.51%; in the test listed under Homo sapiens, 6.16%; in test [7], -0.49%; in [8], -2.44%; in test [9], 4.99%.

`Cc1cn2c(n1)CCC(NC(=O)c1cc(C(C)C)no1)C2` (stereo not given): the Percent Effect in [1] is -4.48%; in test [2] it was 10.4%; in test [3], 2.99%; in test [4], 6.7%; in the test with Trypanosoma cruzi it was 1.67%; in [5] it was 1.05%. The Percent Effect was 4.93% in [6]; 3.25% in the test filed under Homo sapiens; 6.67% in test [7]; 14.1% in test [8]; -23% in test [9].

In the case of `CC(C)CC1SCC(=O)Nc2c1cnn2-c1ccc(F)cc1` (stereo not given), the Percent Effect was -4.89% in test [1]; 6.67% in test [2]; 1.34% in test [3]; 3.64% in [4]; 4.91% with Trypanosoma cruzi; -3.35% in test [5]. Further, the Percent Effect is 2.03% in [6]; 1.9% in the test filed under Homo sapiens; 6.35% in test [7]; 7.69% in test [8]; -4.25% in [9].

`CNC(=O)CCNC(=O)c1cccc(Cn2nc(C)cc2C)c1`: the Percent Effect was -1.98% in test [1]; 4.17% in test [2]; 1.31% in test [3]; 2.11% in test [4]; 5.15% with Trypanosoma cruzi; -3.09% in [5]. The Percent Effect in [6] was 10.7%; in the test filed under Homo sapiens, 15.9%; in [7], 6.32%; in [8], 7.69%; in [9], -5.17%.
